Experimental data: the supplement of paper PMC8975748
± gives the standard deviation of the averaged measurements.

Tests used:
[1] = test system: Saccharomyces cerevisiae BY4741 SeMeCo community; assay: mean cell size (pixel area) (pixels); higher = larger cells; conditions: 10 µM; 24 h; SM minimal medium
Outline: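 The test system was a fluorescent Saccharomyces cerevisiae BY4741 community with four plasmids, each restoring one auxotrophy and carrying a fluorescent marker. Cells were grown for 24 h in SM medium with drug at a final 10 µM in 384-well plates, then fixed with paraformaldehyde and imaged by automated confocal microscopy for Harmony analysis of mean cell pixel area per well. Values represent the average of 3 replicates. Same SeMeCo high-content imaging drug screen: Selleck FDA-approved drugs at 10 µM, 24 h in SM medium, 384-well plates, 3 replicates.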

[2] = test system: Saccharomyces cerevisiae BY4741 SeMeCo community; assay: z-score of subpopulation abundance vs DMSO median, subpopulation auxotrophic for M; higher = larger share of this subpopulation than in DMSO controls; conditions: 10 µM; 24 h; SM minimal medium; subpopulation (auxotrophy): M
Outline: (§1)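 Scoring was based on each subpopulation's abundance, expressed as a z-score against the vehicle-well median. A Saccharomyces cerevisiae BY4741 community with four plasmids, each restoring one auxotrophy and encoding a distinct fluorescent protein, was pre-grown overnight to OD600 1.0, diluted to 0.3, and added at 70 µl to 384-well plates acoustically predosed with library drugs (10 µM final). It then grew 24 h in minimal SM medium before paraformaldehyde fixation and automated confocal microscopy, with single-auxotroph fluorescent strains setting thresholds and autofluorescence correction.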

[3] = test system: Saccharomyces cerevisiae BY4741 SeMeCo community; assay: z-score of subpopulation abundance vs DMSO median, subpopulation auxotrophic for L; higher = larger share of this subpopulation than in DMSO controls; conditions: 10 µM; 24 h; SM minimal medium; subpopulation (auxotrophy): L
Outline: as §1

[4] = test system: Saccharomyces cerevisiae BY4741 SeMeCo community; assay: z-score of subpopulation abundance vs DMSO median, subpopulation auxotrophic for U; higher = larger share of this subpopulation than in DMSO controls; conditions: 10 µM; 24 h; SM minimal medium; subpopulation (auxotrophy): U
Outline: as §1

[5] = test system: Saccharomyces cerevisiae BY4741 SeMeCo community; assay: z-score of subpopulation abundance vs DMSO median, subpopulation auxotrophic for LU; higher = larger share of this subpopulation than in DMSO controls; conditions: 10 µM; 24 h; SM minimal medium; subpopulation (auxotrophy): LU
Outline: as §1

[6] = test system: Saccharomyces cerevisiae BY4741 SeMeCo community; assay: z-score of subpopulation abundance vs DMSO median, subpopulation auxotrophic for LM; higher = larger share of this subpopulation than in DMSO controls; conditions: 10 µM; 24 h; SM minimal medium; subpopulation (auxotrophy): LM
Outline: as §1

[7] = test system: Saccharomyces cerevisiae BY4741 SeMeCo community; assay: z-score of subpopulation abundance vs DMSO median, subpopulation auxotrophic for HM; higher = larger share of this subpopulation than in DMSO controls; conditions: 10 µM; 24 h; SM minimal medium; subpopulation (auxotrophy): HM
Outline: as §1

[8] = test system: Saccharomyces cerevisiae BY4741 SeMeCo community; assay: z-score of subpopulation abundance vs DMSO median, subpopulation auxotrophic for HU; higher = larger share of this subpopulation than in DMSO controls; conditions: 10 µM; 24 h; SM minimal medium; subpopulation (auxotrophy): HU
Outline: as §1

[9] = test system: Saccharomyces cerevisiae BY4741 SeMeCo community; assay: z-score of subpopulation abundance vs DMSO median, subpopulation auxotrophic for UM; higher = larger share of this subpopulation than in DMSO controls; conditions: 10 µM; 24 h; SM minimal medium; subpopulation (auxotrophy): UM
Outline: as §1

[10] = test system: Saccharomyces cerevisiae BY4741 SeMeCo community; assay: z-score of subpopulation abundance vs DMSO median, subpopulation auxotrophic for HLM; higher = larger share of this subpopulation than in DMSO controls; conditions: 10 µM; 24 h; SM minimal medium; subpopulation (auxotrophy): HLM
Outline: as §1

[11] = test system: Saccharomyces cerevisiae BY4741 SeMeCo community; assay: z-score of subpopulation abundance vs DMSO median, subpopulation auxotrophic for HUM; higher = larger share of this subpopulation than in DMSO controls; conditions: 10 µM; 24 h; SM minimal medium; subpopulation (auxotrophy): HUM
Outline: as §1

[12] = test system: Saccharomyces cerevisiae BY4741 SeMeCo community; assay: z-score of subpopulation abundance vs DMSO median, subpopulation auxotrophic for LUM; higher = larger share of this subpopulation than in DMSO controls; conditions: 10 µM; 24 h; SM minimal medium; subpopulation (auxotrophy): LUM
Outline: as §1

[13] = test system: Saccharomyces cerevisiae BY4741 SeMeCo community; assay: z-score of subpopulation abundance vs DMSO median, subpopulation auxotrophic for HLUM; higher = larger share of this subpopulation than in DMSO controls; conditions: 10 µM; 24 h; SM minimal medium; subpopulation (auxotrophy): HLUM
Outline: as §1

[14] = test system: Saccharomyces cerevisiae BY4741 SeMeCo community; assay: z-score of prototroph abundance vs DMSO median; higher = larger share of this subpopulation than in DMSO controls; conditions: 10 µM; 24 h; SM minimal medium; subpopulation (auxotrophy): Prototroph
Outline: as §1

[15] = test system: Saccharomyces cerevisiae BY4741 SeMeCo community; assay: z-score of subpopulation abundance vs DMSO median, subpopulation auxotrophic for HL; higher = larger share of this subpopulation than in DMSO controls; conditions: 10 µM; 24 h; SM minimal medium; subpopulation (auxotrophy): HL
Outline: as §1

[16] = test system: Saccharomyces cerevisiae BY4741 SeMeCo community; assay: z-score of subpopulation abundance vs DMSO median, subpopulation auxotrophic for H; higher = larger share of this subpopulation than in DMSO controls; conditions: 10 µM; 24 h; SM minimal medium; subpopulation (auxotrophy): H
Outline: as §1

[17] = test system: Saccharomyces cerevisiae BY4741 SeMeCo community; assay: z-score of subpopulation abundance vs DMSO median, subpopulation auxotrophic for HLU; higher = larger share of this subpopulation than in DMSO controls; conditions: 10 µM; 24 h; SM minimal medium; subpopulation (auxotrophy): HLU
Outline: as §1

Structure (SMILES)	mean cell size [1]	z-score of subpopulation abundance [2]	z-score of subpopulation abundance [3]	z-score of subpopulation abundance [4]	z-score of subpopulation abundance [5]	z-score of subpopulation abundance [6]	z-score of subpopulation abundance [7]	z-score of subpopulation abundance [8]	z-score of subpopulation abundance [9]	z-score of subpopulation abundance [10]	z-score of subpopulation abundance [11]	z-score of subpopulation abundance [12]	z-score of subpopulation abundance [13]	z-score of prototroph abundance [14]	z-score of subpopulation abundance [15]	z-score of subpopulation abundance [16]	z-score of subpopulation abundance [17]
CN(C)C(=O)COC(=O)Cc1ccc(OC(=O)c2ccc(NC(=N)N)cc2)cc1 [Camostat Mesilate]	12.5 ± 0.12	-0.25	0.34	-0.37	-0.08	-0.5	-0.32	-0.36	-0.43	-0.36	-0.25	-0.84	-0.69				
O=C(O)C[C@H](O)C[C@H](O)/C=C/c1c(C2CC2)nc2ccccc2c1-c1ccc(F)cc1 [Pitavastatin Calcium]	12 ± 0.2	1	0.86		1.45	-0.2	4.05		1.84	2.39	3.37	1.38	1.55	-2.8			
OC[C@H]1O[C@H](OCC2O[C@@H](O)[C@H](O)[C@@H](O)[C@@H]2O)[C@H](O)[C@@H](O)[C@H]1O (some centres undefined) [Melibiose]	12.5 ± 0.29	0.28	0.1	0.61	0.81	-0.85	-0.15	0.74	0.56	1.11	0.46	0.14	1	-0.13	0.32		
O=C(O)Cc1ccccc1Nc1c(Cl)cccc1Cl [Diclofenac Diethylamine]	12.66 ± 0.1		0.07	-1.34		-0.51	-0.49	-1.85	-1.81		-1.96	-1.21	0	2.27		-1.31	-0.36
Nc1nc2[nH]cc(CCc3ccc(C(=O)N[C@@H](CCC(=O)O)C(=O)O)cc3)c2c(=O)[nH]1 [Pemetrexed]	14.85 ± 0.13		1.61	-1.55		-3.17	-4.62	2.15	-7.46	0.42	-4.52			3.89	2.81	5.02	4.74
CCOc1ccc2ccccc2c1C(=O)N[C@@H]1C(=O)N2[C@@H]1SC(C)(C)[C@@H]2C(=O)O [Nafcillin Sodium]	12.2 ± 0.23	-0.26	0.95	-0.63	0.04	0.39	0.22	-0.72		-0.71	0	0.08	-0.09			-0.47	
O=C(O[C@H]1CN2CCC1CC2)N1CCc2ccccc2[C@@H]1c1ccccc1 [Solifenacin succinate]	12.1 ± 0.28	0.77	-0.16	0.4	0.43	0.27	0	0.28	1.06	0.25	0.3	0.68	0.94	-0.49		-0.91	
